# KB-3-1 tox: KB-3-1 parental cell cytotoxicity; KB-3-1 viability, CellTiter-Glo ATP luminescence, 72 h; Potency, µM (titrated, usually from 46.1 µM), hits mostly cytotoxic; hit rate 1.4% among 400,000; AID 1347075; further: on the % scale 0 is the no-effect control and ±100 the full control effect; nearly all actives have a fitted effect of over 60% in size
#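 Viability of parental KB-3-1 cells, measured by CellTiter-Glo luminescence, followed a 72 h incubation at 37 °C with pinned compounds in phenol-red-free DMEM containing 10% FBS.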
# HT1080-NT tox: kills 2HG-producing HT-1080-NT fibrosarcoma cells; HT-1080-NT fibrosarcoma viability, CellTiter-Glo ATP luminescence, 48 h; Potency, µM (highest dose often 46.1 µM), for inactives: at the top dose activity, negative = less viability, most hits filed as cytotoxic; hit rate 1.6% among 360,000; AID 686970;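 further: NT is the 2HG producing partner of a matched IDH1 knockdown line; 0% = DMSO-treated cells and -100% = media-only wells without cells; nearly all actives have a fitted effect of over 55% in size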
#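 750 cells/well, RPMI + 5% FBS; 2 h settle, compound pin-transfer, 48 h at 37 degrees C. CellTiter-Glo 10 min RT, luminescence. Normalized to DMSO and media-only wells.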
# HT1080 IDH1KD tx: kills HT-1080 cells with IDH1 knockdown. AID 686971. HT-1080 IDH1 knockdown viability, ATP luminescence, 48 h. hit rate 2% among 360,000. Potency, µM (series often up to 46.1 µM), without a hit: at the top dose activity, negative = toxicity, most hits filed as cytotoxic;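 further: 0% = DMSO wells and -100% = cell-free medium wells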
#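 Knockdown cells (IDH1KD HT-1080) received compounds 2 h after plating at 750 cells/well and were kept 48 h at 37 °C in 5% FBS RPMI. A CellTiter-Glo luminescence read gave % activity for curve fitting.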
# MCF10A rereplic: induces DNA re-replication in MCF 10a normal breast cells; AID 624296; MCF 10A DNA re-replication, Hoechst nuclear intensity, 48 h; Potency, µM (doses to about 46.1 µM), for the others: top-dose activity, positive = re-replication, hits mostly activators; hit rate 2.9% among 350,000; further: % of control where 0% means no effect; nearly all actives have a fitted effect of over 50% in size
# KB-V1 MDR tox: kills drug-selected multidrug resistant KB-V1 cells; KB-V1 MDR cells viability, CellTiter-Glo, 72 h; Potency, µM (titrated, usually from 46.1 µM), most hits filed as cytotoxic; hit rate 3.4% among 400,000; AID 1347076; further: on the % scale 0 is the no-effect control and ±100 the full control effect; nearly all actives have a fitted effect of over 60% in size
#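 KB-V1 cells (P-gp-expressing MDR subline of KB-3-1) in phenol-red-free DMEM with 10% FBS were exposed to library compounds over a concentration series for 72 h at 37 degrees C. Viability read by CellTiter-Glo luminescence; concentration-effect curves fitted after normalization.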
# SW480 rereplic: inducers of DNA re-replication in SW480 colon cancer cells. SW480 DNA re-replication, Hoechst DNA content imaging, 48 h. hit rate 1.8% among 340,000. Potency, µM (top dose mostly 46.1 µM), without a hit: at the highest dose re-replication activation, hits mostly activators; further: % of control where 0% means no effect; nearly all actives have a fitted effect of over 55% in size
#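 First, 250 cells per well were seeded. Next, compound or vehicle (23 nL) was pinned in, plates sat 48 hr at 37 C. Finally Hoechst was added for 40 min before fluorescence scanning.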
# * marks the source's active call; other numbers are inactive results; i = inactive; ? = inconclusive; . = not tested or not shown; [ ] = remark or other dose. Rows were chosen to be rich in hits. Some 8% of all compounds tested hit in one or more screens of this group. The call rests on the fitted dose curve; in most records, active means well fitted curve in the direction sought with a large enough effect; inconclusive means small, poorly fitted or top-dose-only effect, or another doubt; inactive means no such curve, though single readings can be large; an effect the other way counts as inactive or inconclusive. Potency means the concentration at half of the fitted maximal effect.
SMILES,KB-3-1 tox,HT1080-NT tox,HT1080 IDH1KD tx,MCF10A rereplic,KB-V1 MDR tox,SW480 rereplic
COc1ccc(NC(=O)C2CCN(c3cc(-c4ccccc4)nc4ncnn34)CC2)cc1OC,?,?,?,28%,?,19%
COCCCNCCOCCOc1ccccc1-c1ccccc1,i,-8%,-15%,1%,23µM*,-2%
CN(C)C(CNC(=O)c1cccc(NS(=O)(=O)c2ccc(Br)cc2)c1)c1ccco1 (configuration not stated),i,14%,8%,4%,?,1%
Cc1cc2nc(CN(C)C(=O)C3CCC(=O)N(C4CCCC4)C3)[nH]c2cc1C (configuration not stated),i,7%,11%,.,i,.
CC(C)CCNc1nc(-c2ccco2)c2c(c1C#N)CCCC2,i,?,?,7.3µM*,i,?
CCSc1nsc(NC(=O)Nc2ccc(F)cc2F)n1,?,?,-28%,?,15µM*,0%
CCCN1CNc2c(c(=O)[nH]c(=S)n2Cc2ccc(OC)c(OC)c2)C1,.,10%,22%,.,.,.
COC(=O)C1=C(NC(=O)CCCCl)CCS1,i,5%,12%,0%,i,-5%
CN(C)c1nc(N/N=C/c2c[nH]c3ccccc23)nc(N2CCOCC2)n1,i,-19%,-19%,19%,i,15µM*
COc1cccc(-c2ccc3c(N)c(C(=O)Nc4ccc(Cl)cc4F)sc3n2)c1,i,.,.,.,i,.
Cc1cc(C)c(C(=O)Cn2nc(C(=O)O)c3ccccc3c2=O)cc1C,i,3%,-12%,-2%,i,1%
O=C(Nc1ccccc1N1CCCC1)c1cc(Cl)ccc1Cl,i,4%,1%,17%,i,7%
Cc1cccc(C(=O)NCC(=O)OCC(=O)NC2CCCCC2)c1,i,16%,6%,1%,i,0%
CC1CCCN(C(=O)CSc2nnc(-c3ccc(O)cc3)o2)C1 (configuration not stated),i,19%,-12%,9%,i,-7%
COc1cc(OC)cc(C(=O)c2c(C)c(C#N)c3ccccn23)c1,5.2µM*,?,12%,?,?,10µM*
CCNc1nc(N2CCCN(C)CC2)nc2cc(OC)c(OC)cc12,.,-25%,-23%,.,.,.
CCN(Cc1ccccc1)C(c1cc2cc(C)ccc2[nH]c1=O)c1nnnn1CCOC (configuration not stated),?,5%,1%[9.24 µM],1%,16µM*,3%
CCN(C(=O)COC(=O)/C=C/c1ccc(C)o1)c1c(N)n(Cc2ccccc2)c(=O)[nH]c1=O,i,-16%,-1%,3%,i,-4%
CCOC(=O)C(Cc1ccnc2ccccc12)=NO,i,15µM*,-26%,5%,i,?
O=C1C(=Cc2ccc(F)cc2)CCc2ccccc21,i,-23%,-15%,.,i,.
COc1ccc(-c2nc(Cn3c(SCc4ccc(F)cc4)nc4ccncc43)c(C)o2)cc1OC,?,23µM*,?,3.7µM*,i,0%
Cc1nn(C)c(C)c1NC(=O)c1ccnn1C,i,11%,-1%,14%,i,-1%
COc1ccccc1NC(=O)C1=C(C)NC(SCC(=O)c2ccccc2)=C(C#N)C1c1ccco1 (configuration not stated),i,?,?,?,i,?
Cc1cccc2cc(CN(CC3CCCO3)C(=S)NCc3ccco3)c(=O)[nH]c12 (configuration not stated),i,-27%,?,7%,4.1µM*,?
CCOC(=O)C1CCN(c2nc(-c3ccc(Br)cc3)nc3ccccc23)CC1,?,-15%,-1%,?,?,12%
SMILES,KB-3-1 tox,HT1080-NT tox,HT1080 IDH1KD tx,MCF10A rereplic,KB-V1 MDR tox,SW480 rereplic
CCC(=O)N1c2ccccc2CC1C(=O)NCCCN1CCN(c2cc(C)ccc2C)CC1 (configuration not stated),i,.,.,.,i,.
COc1cccc2oc3cc(C#CC4(O)CCCCC4)ccc3c(=O)c12,i,-10%,-9%,?,i,-2%
CS(=O)(=O)c1cccc(C(=O)Nc2ccc(-c3nc4ccccc4[nH]3)cc2)c1,?,12µM*,12µM*,11%,i,15%
CCOC(=O)C1=C(CC)OC(N)=C(C#N)C1c1ccsc1 (configuration not stated),i,15%,-10%,4%,i,0.26µM*
COc1ccc(NC(=O)CN2C(=O)c3ccccc3Sc3ccc(C(=O)N4CCOCC4)cc32)c(OC)c1,i,3%,0%,0%,i,-12%
CCC(C)N(C)Cc1cccc(C2(O)CCN(S(=O)(=O)c3ccc(F)c(C)c3)CC2)c1 (configuration not stated),i,-3%,0%,15µM*,?,?
CCc1n[nH]c(=S)n1/N=C/c1ccc(N(C)c2ccccc2)cc1,i,-11%,-6%,?,i,-3%
NS(=O)(=O)c1ccc(Sc2ccccn2)c([N+](=O)[O-])c1,i,9%,6%,-6%,i,-26%
CC(=O)Nc1ccc(/C(C)=N/Nc2nc(Nc3ccccc3)nc(N3CCOCC3)n2)cc1,i,?,?,12%,i,1%
CCOc1ccc2nc(NCCNC(=S)NCCCN(C)C)c(C#N)cc2c1,i,-24%,?,12µM*,i,16µM*
O=C(CC(C(=O)N1CCc2ccccc21)n1ccnc1)NCC1CCCO1 (configuration not stated),i,-2%,-2%,0%,i,-3%
COc1ccc(-c2cc(C(F)(F)F)c(C#N)c(=O)[nH]2)cc1,i,-12%,-10%,18µM*,i,18%
Cc1cc(C)c2cccnc2c1O,i,.,.,.,i,.
Clc1ccc(OCCCNCc2ccccc2)c(Br)c1,i,?,?,?,21µM*,?
COc1ccccc1-c1cc(C(F)(F)F)n2ncc(S(=O)(=O)c3ccccc3)c2n1,i,1%,-3%,25%,i,23µM*

# Source: PubChem BioAssay
